What all share (assay): NCI-60 one-dose screen, 48 h (100 = growth as untreated, 0 = no growth, -100 = all killed)
For one experiment, the system named is HT29 colon. The note with it: 10 µM unless noted.
The test system of another experiment is SNB-19 CNS. The settings on record: 10 µM unless noted.
For the next experiment, the system named is U251 CNS. The settings on record: 10 µM unless noted.
For a further experiment, the system named is PC-3 prostate. The settings on record: 10 µM unless noted.
The next experiment has as its system SK-MEL-5 melanoma. The note with it: 10 µM unless noted.
For a further experiment, the system named is UACC-62 melanoma. The note with it: 10 µM unless noted.
Another experiment relates to LOX IMVI melanoma. The note with it: 10 µM unless noted.
Another experiment relates to SK-MEL-28 melanoma. The note with it: 10 µM.
Another experiment relates to SK-MEL-2 melanoma. The settings on record: 10 µM unless noted.
Another experiment has as its system SN12C renal. The note with it: 10 µM unless noted.
The test system of another experiment is UO-31 renal. The settings on record: 10 µM unless noted.
A further experiment relates to TK-10 renal. The note with it: 10 µM unless noted.
The next experiment deals with ACHN renal. The note with it: 10 µM unless noted.
The test system of a further experiment is CAKI-1 renal. The note with it: 10 µM unless noted.
A further experiment relates to A498 renal. The settings on record: 10 µM unless noted.
The next experiment relates to CCRF-CEM leukemia. The settings on record: 10 µM unless noted.
The subject of another experiment is MOLT-4 leukemia. The note with it: 10 µM unless noted.
The next experiment relates to SR leukemia. The settings on record: 10 µM unless noted.
In another experiment the test system is EKVX NSCLC. The note with it: 10 µM unless noted.
Another experiment relates to SNB-75 CNS. The note with it: 10 µM unless noted.

This is an account of results in PubChem BioAssay (NCI).

Compounds without any hit were thinned out: in the full panel of roughly 83,000, 20% have a hit.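 Step 1: grow cells in 96-well plates. Step 2: add test compound at a single concentration. Step 3: incubate 48 h. Step 4: record percent growth.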 A number with no mark means an inactive call. Calls of active or inactive are those of the source. The calls were made as follows: active = growth percent below 10; inactive = the rest.

As for `COc1cc(C#N)cc2[nH]c(=O)oc12`, the growth in the experiment on HT29 colon is 106%; with SNB-19 CNS, 106%; in the experiment with U251 CNS, 92.4%; in the experiment on PC-3 prostate it was 102%; in the experiment on SK-MEL-5 melanoma, 96.7%; with UACC-62 melanoma, 113%. Moreover, the growth in the experiment on LOX IMVI melanoma was 111%; in the experiment with SK-MEL-28 melanoma, 107%; in the experiment with SK-MEL-2 melanoma, 106%; with SN12C renal it was 115%; with UO-31 renal, 85.6%; in the experiment on TK-10 renal it was 103%. The growth was 99.7% in the experiment on ACHN renal; 91.8% in the experiment with CAKI-1 renal; 82.5% in the experiment with A498 renal; 109% in the experiment with CCRF-CEM leukemia; 123% with MOLT-4 leukemia; 120% in the experiment on SR leukemia.
As to `CCCCN1CCN(c2ccc3nc(-c4ccc5nc(-c6ccc(OCC)cc6)[nH]c5c4)[nH]c3c2)CC1`, the growth is 21.4% with HT29 colon; 85.3% in the experiment with SNB-19 CNS; 60.5% in the experiment with U251 CNS; 56.7% in the experiment on PC-3 prostate; 49.3% with SK-MEL-5 melanoma; 59.9% with UACC-62 melanoma. Further, the growth in the experiment on LOX IMVI melanoma is -81% (active); in the experiment with SK-MEL-28 melanoma, 61.6%; with EKVX NSCLC it was 92.9%; in the experiment on SN12C renal it was 76.9%; with UO-31 renal, 100%; in the experiment with TK-10 renal it was 86.8%. The growth in the experiment with ACHN renal was 63.9%; in the experiment with CAKI-1 renal, 51.2%; with CCRF-CEM leukemia it was 20.5%; in the experiment on MOLT-4 leukemia, 56.9%; in the experiment on SR leukemia it was -1.98% (active).
On to `N#Cc1c(N)nc2c(c1N)C(c1ccc(F)cc1)c1ccc(N)cc1O2` (stereo not drawn), for which the growth is 112% with HT29 colon; 127% in the experiment on SNB-19 CNS; 102% in the experiment with U251 CNS; 106% with PC-3 prostate; 96.1% with SK-MEL-5 melanoma; 111% with UACC-62 melanoma. Besides, the growth was 110% in the experiment on LOX IMVI melanoma; 109% with SK-MEL-28 melanoma; 104% in the experiment with SN12C renal; 105% with UO-31 renal; 116% in the experiment with TK-10 renal; 91.3% in the experiment on CAKI-1 renal. Further, the growth in the experiment with A498 renal is 58.4%; with CCRF-CEM leukemia, 99.9%; with MOLT-4 leukemia, 96.4%; with SR leukemia it was 93%.
As for `COc1cc(C2C(C#N)=C(N)OC3=C2C(=O)c2ccccc2C3=O)cc(OC)c1OC` (stereo not drawn), the growth in the experiment on HT29 colon was 106%; in the experiment with SNB-75 CNS, 7.57% (active); in the experiment with U251 CNS, 17.9%; in the experiment with PC-3 prostate, 19%; with UACC-62 melanoma it was 25.9%; in the experiment with LOX IMVI melanoma, 27.4%. Further, the growth is 58.1% in the experiment with SK-MEL-28 melanoma; -2.31% (active) in the experiment with SK-MEL-2 melanoma; 52.4% with EKVX NSCLC; 39.2% in the experiment with SN12C renal; 41.2% in the experiment with UO-31 renal; 63.9% with TK-10 renal. In addition, the growth in the experiment with ACHN renal is 37.3%; in the experiment with CAKI-1 renal, 40.9%; in the experiment on A498 renal, -0.0439% (active); with CCRF-CEM leukemia it was 55.6%; in the experiment with MOLT-4 leukemia, 87.1%; with SR leukemia, 31.6%.
`O=C(Nc1ccccc1O)c1ccc(Oc2cccc(C(=O)Nc3ccccc3O)c2)cc1`: the growth was 77.7% with HT29 colon; 31.1% with SNB-75 CNS; 11.8% in the experiment with U251 CNS; 32.6% in the experiment with PC-3 prostate; 10.9% in the experiment on SK-MEL-5 melanoma; -33% (active) with UACC-62 melanoma. Besides, the growth with SK-MEL-28 melanoma was 32.6%; in the experiment with SK-MEL-2 melanoma, 28.4%; in the experiment with SN12C renal, 15.4%; in the experiment on UO-31 renal, 5.32% (active); with TK-10 renal, 28.3%; in the experiment with ACHN renal, 15.8%. Further, the growth in the experiment with CAKI-1 renal was -0.0411% (active); with A498 renal, 20.5%; in the experiment with CCRF-CEM leukemia, -6.44% (active); in the experiment with MOLT-4 leukemia, -28.5% (active); with SR leukemia, -28.6% (active).
For the compound `O=C(Nc1ccc(Br)cc1F)c1cc(I)ccc1O`, the growth in the experiment with HT29 colon was 92.4%; with SNB-19 CNS, 13.3%; with U251 CNS it was 3.12% (active); in the experiment on PC-3 prostate, 7.07% (active); with SK-MEL-5 melanoma it was -68.4% (active); with UACC-62 melanoma, 3.48% (active). The growth was 13.7% with LOX IMVI melanoma; 19.1% in the experiment on SK-MEL-28 melanoma; -26.7% (active) with SK-MEL-2 melanoma; 43.8% in the experiment with EKVX NSCLC; 5.88% (active) in the experiment on SN12C renal; 2.04% (active) with UO-31 renal. For the same compound, the growth in the experiment with TK-10 renal was 12.9%; in the experiment with ACHN renal it was 6.1% (active); in the experiment with CAKI-1 renal, -16.8% (active); in the experiment on A498 renal, -40.9% (active); in the experiment with CCRF-CEM leukemia it was 11.9%; with MOLT-4 leukemia it was 6.68% (active).
With `C1=CC2(C=C1)OC21CCC2(C=CC3(C2)OC3C2CCCCC2)CC1` (stereo not drawn), the growth is 110% with HT29 colon; 94.2% in the experiment on SNB-75 CNS; 99.5% in the experiment on U251 CNS; 101% in the experiment with PC-3 prostate; 106% with SK-MEL-5 melanoma; 99.7% with UACC-62 melanoma. Besides, the growth in the experiment on LOX IMVI melanoma is 92.5%; with SK-MEL-28 melanoma it was 105%; in the experiment on SK-MEL-2 melanoma, 104%; with SN12C renal, 105%; with UO-31 renal, 96.8%; in the experiment with TK-10 renal, 113%. The growth was 104% in the experiment with ACHN renal; 93.6% with CAKI-1 renal; 97.2% in the experiment with A498 renal; 97.1% with CCRF-CEM leukemia; 95.6% in the experiment with MOLT-4 leukemia; 90.7% in the experiment with SR leukemia.
For the compound `OCCNc1nc(Nc2ccc(C3=NN(c4cc(Cl)cc(Cl)c4)C(c4ccc(C(F)(F)F)cc4)C3)cc2)nc(N2CCOCC2)n1` (stereo not drawn), the growth with HT29 colon is 55.9%; in the experiment with SNB-19 CNS, 87.6%; in the experiment on U251 CNS, 63.4%; with PC-3 prostate it was 62.9%; in the experiment with SK-MEL-5 melanoma, 76%; in the experiment on UACC-62 melanoma, 69.7%. Moreover, the growth in the experiment with LOX IMVI melanoma was 44.8%; in the experiment on SK-MEL-28 melanoma it was 81.4%; in the experiment with SK-MEL-2 melanoma, 116%; in the experiment with EKVX NSCLC, 71.4%; in the experiment on SN12C renal, 74.8%; in the experiment on UO-31 renal, 72%. In addition, the growth in the experiment on TK-10 renal was 114%; with ACHN renal it was 56.8%; with CAKI-1 renal it was 71.3%; with A498 renal, 82.4%; in the experiment on CCRF-CEM leukemia, 51%; in the experiment on MOLT-4 leukemia, 60.2%. The growth in the experiment with SR leukemia was 70.5%.
With `CCC1=C[C@@H]2CN(C1)Cc1c([nH]c3ccccc13)[C@@](C(=O)OC)(c1cc3c(cc1OC)N(C)[C@H]1[C@@](O)(C(=O)OC)[C@H](OC(C)=O)[C@]4(CC)[C@@H]5C[C@@H]5CN5CC[C@]31[C@@H]54)C2`, the growth with HT29 colon is -23.3% (active); in the experiment with SNB-19 CNS it was 55.7%; in the experiment on U251 CNS, 7.9% (active); in the experiment on PC-3 prostate, 22.5%; in the experiment on SK-MEL-5 melanoma, -79.9% (active); with UACC-62 melanoma, 12.6%. Also, the growth in the experiment on LOX IMVI melanoma was 3.68% (active); in the experiment with SK-MEL-28 melanoma, 14.4%; with SK-MEL-2 melanoma it was 10.4%; in the experiment on SN12C renal it was 19.3%; in the experiment on UO-31 renal, 3.11% (active); with TK-10 renal, 24.2%. In addition, the growth is 19.6% in the experiment with ACHN renal; 24.9% in the experiment on CAKI-1 renal; -24.5% (active) with A498 renal; -3.35% (active) in the experiment with MOLT-4 leukemia; -19.3% (active) in the experiment with SR leukemia.
